Assay results: PubChem BioAssay (NCATS)
Values joined by “and” are separate entries in the source; they are usually repeats but may differ in a detail not shown here. Equal values may be shown once. Inconclusive results are not listed. Where a call stands in place of a potency, no number is given. Active and inactive are the calls of the source. Unless noted, calls follow the shape of the dose curve; as a rule, active = well fitted curve in the direction sought with a large enough effect; inconclusive = small, poorly fitted or top-dose-only effect, or another doubt; inactive = no such curve, though single readings can be large; an effect the other way counts as inactive or inconclusive.

Columns and labels:
[1] = target: Glucocorticoid receptor (Homo sapiens) (UniProt P04150); test: GR-GFP Redistribution (AID 450;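 active = compounds whose dose series gives a full or clear partial fitted curve of increased nuclear translocation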; also: potency is read from the fitted curve at half-maximal effect); settings: U2OS GR-GFP nuclear translocation, laser cytometry, 2 h
[2] = target: Glucocorticoid receptor (Homo sapiens) (UniProt P04150); test: GR-EFC Redistribution (AID 451; calls by dose curve; also: potency is read from the fitted curve at half-maximal effect); settings: CHO-K1 GR-EFC translocation, beta-gal luminescence, 2 h
In short: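 Translocation of GR-ED fusion to nuclear EA restores b-gal, read by luminescence after 1 h room-temperature detection. Engineered CHO-K1 biosensor cells, 1,000/well, exposed 2 h at 37 C to titrations up to 46 uM final.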

[3] = target: Mitogen-activated protein kinase 10 (Mus musculus) (UniProt Q61831); test: JNK3 AlphaScreen Assay (AID 530; active = well fitted curve in either direction with a large enough effect, not every such curve was filed as active;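 also: kinase came from lysate of stimulated human HepG2 cells; signal reports phosphorylation of biotinylated GST-cJun 1-79 at Ser73 with 10 µM ATP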)
In short: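 Compound titrations were preincubated 15 minutes at room temperature with substrate, antibody and pre-activated JNK3-containing HepG2 lysate. Reactions were started with 10 uM ATP and stopped with EDTA-containing bead buffer for AlphaScreen detection.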

[4] = target: 3',5'-cyclic-AMP phosphodiesterase 4B (Homo sapiens) (UniProt Q07343); test: qHTS Assay for Inhibitors of PDE-IV (AID 607; active = well fitted activation curve with a large enough effect in the main read-out, with a control signal flat, not every such curve was filed as active)
In short: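 Live HEK293 cells with a modified cyclic nucleotide-gated (CNG) channel report intracellular cAMP via membrane-potential dye fluorescence (ex 535/em 590 nm). Endogenous PDE-IV was targeted. Compounds were tested at up to 22.9 uM final; RO 20-1724 100 uM served as control.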

[5] = qHTS Assay for Lipid Storage Modulators (AID 1519; calls by dose curve); settings: Drosophila S3 cells, BODIPY lipid droplet/cell ratio, laser cytometry, cells loaded with oleic acid; for activity change, negative = inhibition: at 57.5 µM (top of the series)
In short: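 Cells seeded at 5,000 per well were treated with compounds over a concentration series and loaded with oleic acid (400 uM, as added). Lipid droplet fluorescence (488 nm excitation, 500-530 nm channel) was read by laser-scanning cytometry and normalized to 20 uM Triacsin C.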

[6] = target: Ubiquitin carboxyl-terminal hydrolase 1 (Homo sapiens) (UniProt O94782); test: Inhibitors of USP1/UAF1: Pilot qHTS (AID 504865);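 also: rhodamine fluorescence freed from ubiquitin-rhodamine substrate followed over time; top concentration of the series differs between compounds; nearly all actives have a fitted effect of over 35% in size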
In short: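 Deubiquitinase activity followed as kinetic rhodamine fluorescence release from 150 nM Ub-Rho. 1 nM USP1/UAF1 with compound, after 15 min room-temperature preincubation, in HEPES pH 7.8 buffer containing TCEP, EDTA, BSA and Tween-20.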

[7] = target: DNA dC->dU-editing enzyme APOBEC-3G (Homo sapiens) (UniProt Q9HC16); test: qHTS for inhibitors of Vif-A3G interactions: Validation (AID 588379)
In short: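 HeLa cells stably expressing Vif and A3G-eYFP, 700 cells/well, incubated overnight at 37 deg C, then exposed to compound overnight at 37 deg C. Inhibition of Vif-mediated degradation read as increased yellow fluorescence (Ex 488/Em 500-530) by laser-scanning cytometry.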

[8] = tested on: Zika virus NS2B-NS3 protease; test: Primary screen GU AMC qHTS for Zika virus inhibitors (AID 1347154); also: nearly all actives have a fitted effect of over 70% in size
In short: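 Fluorogenic AMC-substrate cleavage by noncovalent NS2B-NS3 protease complex (25 nM, pH 8.0 Tris buffer with Tween 20) followed for 15 minutes at room temperature (~20% conversion). Percent inhibition from ex340/em450 signal change, fitted by 4-parameter Hill equation.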

[9] = Primary qHTS for small molecule stabilizers of the endoplasmic reticulum resident proteome: Secreted ER Calcium Modulated Protein (SERCaMP) assay (AID 1508630)
In short: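 GLuc-SERCaMP-expressing SH-SY5Y cells, pretreated 16 h with compound, are challenged with thapsigargin to empty ER calcium stores; after 4 h, coelenterazine is added directly to the medium and luminescence is imaged.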

[10] = AP1 Signaling Pathway (AID 357; active = well fitted curve in either direction with a large enough effect, not every such curve was filed as active;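 also: ME-180 reporter cells stimulated with EGF at its EC50 level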)
In short: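 First, ME-180 AP-1-bla cells were cultured overnight at 37 °C in low-serum Opti-MEM. Next, titrated compounds with EC50 EGF were incubated 5 hours. Finally, CCF4 was added for 2.5 hours and the 460/530 nm ratio recorded.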

[11] = target: Cytochrome P450 1A2 (Homo sapiens) (UniProt P05177); test: p450-cyp1a2 (AID 410; calls by dose curve)
In short: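 20nM CYP1A2 with 100uM Luciferin-ME (at Km) in 100mM KPO4; compound preincubated 10 min, NADPH regeneration added, 60 min at room temperature. Luciferin quantified by luminescence after detection reagent; normalized to 57 uM furafylline.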

[12] = NFAT Signaling Pathway (AID 444; active = well fitted curve in either direction with a large enough effect, not every such curve was filed as active;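 also: carbachol stimulus at about its EC50 of 1 µM final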); settings: Jurkat NFAT-bla M1, carbachol, beta-lactamase ratio, 5 h
In short: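 Read-out: CCF4 FRET ratio (460 nm/530 nm) after 1 h RT dye loading, used for %activity and AC50 from titration series. Cells: Jurkat NFAT-β-lactamase/M1 line, treated with compound plus 1 uM carbachol for 5 h, 37 °C.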

[13] = Stat Signaling Pathway (AID 446; active = well fitted curve in either direction with a large enough effect, not every such curve was filed as active;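 also: ME-180 cervical cancer cells given 40 pM IL-6 alongside compound; SIE-controlled beta-lactamase reporter measured as 460/530 nm FRET emission ratio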)
In short: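 IL-6/STAT signaling read in ME-180 cells via an SIE beta-lactamase reporter. Stimulus was 40 pM IL-6 (its AC50) for 5 hrs, so both activation and inhibition register.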

[14] = target: Guanine nucleotide-binding protein G(i) subunit alpha-1 (Homo sapiens) (UniProt P63096); test: qHTS Assay for Inhibitors of RGS12 GoLoco Motif Activity (Green Fluorophore) (AID 879);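 also: negative values mean loss of peptide binding seen as reduced polarization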
In short: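 Fluorescence polarization assay: 50 nM Gαi1 with 10 nM FITC-labeled RGS12 GoLoco peptide in 10 mM Tris pH 7.5, 150 mM NaCl, 0.1 mM GDP, 0.05% NP40, 10 min at room temperature with compound.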

[15] = target: Pyruvate kinase (Leishmania mexicana) (UniProt Q27686); test: qHTS Validation Assay for Inhibitors of Leishmania Mexicana Pyruvate Kinase (AID 945)
In short: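 Compounds are tested as eight-point concentration series. Reactions contain 0.2 nM LmPYK E451W, 0.5 mM PEP, 0.1 mM ADP, 7 mM MgCl2 and 50 mM KCl at pH 7.2, run 1 h at room temperature, then read by PKLight luminescence.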

[16] = target: Pyruvate kinase PKM (Homo sapiens) (UniProt P14618); test: qHTS Assay for Activators of Human Muscle Pyruvate Kinase (AID 954; active = well fitted curve in the direction sought with a large enough effect, not every such curve was filed as active)
In short: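 Enzyme was run at intermediate activity so both inhibitors and activators could be detected. ATP formed from ADP and PEP by 0.1 nM human PKM2 during a 1 h room-temperature incubation was quantified by coupled luciferase luminescence.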

[17] = target: Alpha-galactosidase (Coffea arabica) (UniProt Q42656); test: Counterscreen for Glucocerebrosidase Inhibitors: qHTS Assay for Coffee Bean alpha-Galactosidase at pH 4.5 (AID 957)
In short: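 Coffee bean enzyme (2 nM) with 80 uM 4-methylumbelliferyl alpha-D-galactopyranoside in 50 mM citric acid, 0.005% Tween-20, pH 4.5, 20 min at room temperature; compounds 0.7 nM–77 uM. Stopped at pH 10, fluorescence 365/440 nm; AC50 from Hill fits.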

[18] = target: Alpha-galactosidase A (Homo sapiens) (UniProt P06280); test: Counterscreen for Glucocerebrosidase Inhibitors: qHTS Assay for Human alpha-Galactosidase at pH 4.5 (AID 992)
In short: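 Read-out is 4-methylumbelliferone fluorescence (365 nm excitation, 440 nm emission) after a pH 10 NaOH/glycine stop. Reactions held 2 nM enzyme and 80 uM substrate at pH 4.5 for 20 min at room temperature.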

[19] = target: alpha-glucosidase (Oryza sativa, rice) (UniProt Q653V4); test: Counterscreen for Glucocerebrosidase Inhibitors: qHTS Assay for Rice alpha-Glucosidase at pH 5.0 (AID 997)
In short: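 Rice alpha-glucosidase (4 nM final) with 400 uM 4-methylumbelliferyl-alpha-D-glucopyranoside in citrate buffer pH 5.0, 20 min at room temperature, stopped at pH 10; fluorescence 365/440 nm, compounds 0.7 nM–77 uM, AC50 from Hill fits.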

[20] = target: Alpha-galactosidase (Coffea arabica) (UniProt Q42656); test: Counterscreen for Glucocerebrosidase Inhibitors: qHTS Assay for Coffee Bean alpha-Galactosidase at pH 5.9 (AID 998)
In short: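 Compounds were titrated from 0.7 nM to 77 uM against green coffee bean alpha-galactosidase (2 nM) using 80 uM fluorogenic 4-methylumbelliferyl substrate. After 20 min at room temperature, reactions were stopped at pH 10 and read by fluorescence.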

[21] = measured here: cell count channel max response
[22] = measured here: lipid channel max response

Sequence of Glucocorticoid receptor (Homo sapiens) (P04150 whole entry, looked up, the tested form may be a part): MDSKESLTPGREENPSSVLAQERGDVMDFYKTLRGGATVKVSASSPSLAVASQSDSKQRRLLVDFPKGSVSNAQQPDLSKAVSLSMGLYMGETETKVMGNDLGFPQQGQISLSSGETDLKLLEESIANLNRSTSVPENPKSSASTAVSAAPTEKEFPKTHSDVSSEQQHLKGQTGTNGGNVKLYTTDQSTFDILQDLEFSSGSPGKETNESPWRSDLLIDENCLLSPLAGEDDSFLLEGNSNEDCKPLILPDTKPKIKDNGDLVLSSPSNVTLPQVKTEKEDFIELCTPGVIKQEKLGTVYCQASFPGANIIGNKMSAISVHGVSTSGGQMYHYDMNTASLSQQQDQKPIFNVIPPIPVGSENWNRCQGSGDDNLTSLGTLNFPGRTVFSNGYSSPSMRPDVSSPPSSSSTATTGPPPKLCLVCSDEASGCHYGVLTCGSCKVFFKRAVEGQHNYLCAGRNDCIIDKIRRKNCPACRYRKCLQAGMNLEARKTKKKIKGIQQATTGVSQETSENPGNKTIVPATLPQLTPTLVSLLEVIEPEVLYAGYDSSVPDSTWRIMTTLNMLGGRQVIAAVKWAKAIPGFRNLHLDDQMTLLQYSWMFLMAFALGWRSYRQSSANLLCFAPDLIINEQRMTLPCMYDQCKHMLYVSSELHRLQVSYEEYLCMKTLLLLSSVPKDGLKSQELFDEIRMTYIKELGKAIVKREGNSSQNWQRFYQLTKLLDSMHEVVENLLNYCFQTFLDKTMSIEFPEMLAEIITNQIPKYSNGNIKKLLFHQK
Sequence of Cytochrome P450 1A2 (Homo sapiens) (P05177 whole entry, looked up): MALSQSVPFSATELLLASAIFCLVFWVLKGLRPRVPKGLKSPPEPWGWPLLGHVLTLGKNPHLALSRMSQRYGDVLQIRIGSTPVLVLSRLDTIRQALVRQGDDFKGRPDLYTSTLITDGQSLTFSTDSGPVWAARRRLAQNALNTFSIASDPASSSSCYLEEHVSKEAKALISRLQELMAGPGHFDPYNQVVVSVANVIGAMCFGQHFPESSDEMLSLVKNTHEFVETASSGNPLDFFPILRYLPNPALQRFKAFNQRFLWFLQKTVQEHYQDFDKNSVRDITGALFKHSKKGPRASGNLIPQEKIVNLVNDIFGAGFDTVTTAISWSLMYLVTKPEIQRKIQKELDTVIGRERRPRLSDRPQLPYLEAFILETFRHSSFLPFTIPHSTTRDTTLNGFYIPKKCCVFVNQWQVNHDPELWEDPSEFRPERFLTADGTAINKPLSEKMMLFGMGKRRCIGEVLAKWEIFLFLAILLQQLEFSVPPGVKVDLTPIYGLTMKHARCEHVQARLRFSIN
Sequence of Ubiquitin carboxyl-terminal hydrolase 1 (Homo sapiens) (O94782 whole entry, looked up): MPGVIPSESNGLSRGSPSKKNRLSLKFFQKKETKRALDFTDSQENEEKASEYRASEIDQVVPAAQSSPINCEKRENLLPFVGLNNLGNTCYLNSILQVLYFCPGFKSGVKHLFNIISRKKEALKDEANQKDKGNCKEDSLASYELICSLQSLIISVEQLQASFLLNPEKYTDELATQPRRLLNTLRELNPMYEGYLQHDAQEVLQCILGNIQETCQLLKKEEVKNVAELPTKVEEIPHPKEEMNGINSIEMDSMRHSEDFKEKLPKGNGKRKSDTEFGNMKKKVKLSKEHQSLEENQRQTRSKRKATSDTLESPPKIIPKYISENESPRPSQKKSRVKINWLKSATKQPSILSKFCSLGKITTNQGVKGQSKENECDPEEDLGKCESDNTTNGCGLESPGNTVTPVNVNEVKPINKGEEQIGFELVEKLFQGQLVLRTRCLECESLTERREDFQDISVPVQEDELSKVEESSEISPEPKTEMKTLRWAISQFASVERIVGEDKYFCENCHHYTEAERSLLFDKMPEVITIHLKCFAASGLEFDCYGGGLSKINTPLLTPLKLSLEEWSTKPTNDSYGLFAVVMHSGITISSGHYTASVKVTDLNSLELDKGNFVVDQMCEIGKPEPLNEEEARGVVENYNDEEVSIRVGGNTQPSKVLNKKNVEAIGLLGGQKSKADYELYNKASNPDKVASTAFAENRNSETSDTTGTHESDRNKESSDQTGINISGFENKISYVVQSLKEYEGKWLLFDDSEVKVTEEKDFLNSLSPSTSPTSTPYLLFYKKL
Sequence of 3',5'-cyclic-AMP phosphodiesterase 4B (Homo sapiens) (Q07343 whole entry, looked up): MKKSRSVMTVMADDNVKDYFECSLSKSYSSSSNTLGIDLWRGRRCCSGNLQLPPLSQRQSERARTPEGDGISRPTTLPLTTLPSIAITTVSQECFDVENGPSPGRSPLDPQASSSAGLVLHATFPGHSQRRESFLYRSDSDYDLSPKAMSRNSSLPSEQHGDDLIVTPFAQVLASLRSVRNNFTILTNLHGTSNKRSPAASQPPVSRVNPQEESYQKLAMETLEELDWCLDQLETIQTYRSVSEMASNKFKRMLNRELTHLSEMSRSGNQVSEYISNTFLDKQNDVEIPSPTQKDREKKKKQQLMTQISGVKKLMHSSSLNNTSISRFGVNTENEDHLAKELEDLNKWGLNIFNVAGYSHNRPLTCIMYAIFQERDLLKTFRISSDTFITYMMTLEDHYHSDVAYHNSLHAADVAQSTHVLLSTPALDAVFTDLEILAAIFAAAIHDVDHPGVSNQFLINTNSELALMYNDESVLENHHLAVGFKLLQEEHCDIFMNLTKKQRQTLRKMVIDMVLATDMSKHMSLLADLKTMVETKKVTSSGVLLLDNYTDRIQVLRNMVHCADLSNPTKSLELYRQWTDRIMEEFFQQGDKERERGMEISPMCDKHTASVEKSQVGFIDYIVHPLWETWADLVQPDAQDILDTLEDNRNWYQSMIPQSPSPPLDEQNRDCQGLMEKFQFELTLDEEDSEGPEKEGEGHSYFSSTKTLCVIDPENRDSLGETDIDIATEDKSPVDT
Sequence of DNA dC->dU-editing enzyme APOBEC-3G (Homo sapiens) (Q9HC16 whole entry, looked up): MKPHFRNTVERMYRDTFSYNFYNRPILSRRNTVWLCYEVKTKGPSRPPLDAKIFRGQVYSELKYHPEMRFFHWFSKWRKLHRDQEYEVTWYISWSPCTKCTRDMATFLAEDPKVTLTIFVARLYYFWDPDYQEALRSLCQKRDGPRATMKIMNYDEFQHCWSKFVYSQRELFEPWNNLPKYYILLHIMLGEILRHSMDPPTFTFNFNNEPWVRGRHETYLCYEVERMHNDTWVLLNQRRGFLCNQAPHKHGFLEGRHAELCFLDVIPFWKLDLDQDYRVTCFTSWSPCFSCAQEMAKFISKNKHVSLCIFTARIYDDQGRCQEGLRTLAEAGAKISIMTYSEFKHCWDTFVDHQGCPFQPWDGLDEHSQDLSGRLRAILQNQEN
Sequence of Alpha-galactosidase (Coffea arabica) (Q42656 whole entry, looked up): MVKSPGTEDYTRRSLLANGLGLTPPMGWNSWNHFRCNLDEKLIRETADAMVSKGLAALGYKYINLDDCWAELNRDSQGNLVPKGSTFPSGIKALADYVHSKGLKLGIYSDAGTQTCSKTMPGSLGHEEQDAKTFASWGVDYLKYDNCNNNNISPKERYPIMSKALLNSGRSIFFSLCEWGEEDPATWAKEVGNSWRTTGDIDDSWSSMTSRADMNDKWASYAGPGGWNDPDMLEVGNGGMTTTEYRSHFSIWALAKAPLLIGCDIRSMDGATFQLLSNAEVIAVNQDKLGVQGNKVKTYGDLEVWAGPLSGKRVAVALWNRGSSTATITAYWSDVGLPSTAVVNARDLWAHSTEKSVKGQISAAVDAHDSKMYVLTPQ
Sequence of Pyruvate kinase PKM (Homo sapiens) (P14618 whole entry, looked up): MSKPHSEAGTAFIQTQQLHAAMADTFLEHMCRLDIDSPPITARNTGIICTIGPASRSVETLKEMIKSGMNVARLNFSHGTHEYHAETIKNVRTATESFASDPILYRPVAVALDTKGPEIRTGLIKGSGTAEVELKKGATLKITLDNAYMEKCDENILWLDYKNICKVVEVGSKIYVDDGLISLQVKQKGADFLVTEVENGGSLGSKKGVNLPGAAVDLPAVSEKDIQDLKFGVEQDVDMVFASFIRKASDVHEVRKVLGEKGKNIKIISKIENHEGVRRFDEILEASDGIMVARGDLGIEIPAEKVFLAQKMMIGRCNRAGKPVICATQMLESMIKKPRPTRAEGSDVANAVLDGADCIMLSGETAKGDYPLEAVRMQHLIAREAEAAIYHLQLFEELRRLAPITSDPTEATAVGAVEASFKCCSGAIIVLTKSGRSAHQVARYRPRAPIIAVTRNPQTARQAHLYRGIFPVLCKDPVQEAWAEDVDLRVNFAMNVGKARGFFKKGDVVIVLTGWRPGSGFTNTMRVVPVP
Sequence of Pyruvate kinase (Leishmania mexicana) (Q27686 2-499 E452W): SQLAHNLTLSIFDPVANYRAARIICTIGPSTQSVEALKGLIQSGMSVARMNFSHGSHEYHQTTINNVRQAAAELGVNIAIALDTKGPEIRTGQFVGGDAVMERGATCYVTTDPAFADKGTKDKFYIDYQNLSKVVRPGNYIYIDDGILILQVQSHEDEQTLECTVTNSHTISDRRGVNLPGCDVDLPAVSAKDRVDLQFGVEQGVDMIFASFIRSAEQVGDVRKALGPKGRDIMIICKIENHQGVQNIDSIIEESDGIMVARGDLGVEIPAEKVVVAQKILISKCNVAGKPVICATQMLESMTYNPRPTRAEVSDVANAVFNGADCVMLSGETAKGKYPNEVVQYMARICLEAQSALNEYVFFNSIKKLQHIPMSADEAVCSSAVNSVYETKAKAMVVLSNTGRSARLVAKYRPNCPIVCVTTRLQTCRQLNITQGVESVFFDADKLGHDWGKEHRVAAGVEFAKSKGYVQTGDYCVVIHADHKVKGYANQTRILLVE
Sequence of Guanine nucleotide-binding protein G(i) subunit alpha-1 (Homo sapiens) (P63096 whole entry, looked up): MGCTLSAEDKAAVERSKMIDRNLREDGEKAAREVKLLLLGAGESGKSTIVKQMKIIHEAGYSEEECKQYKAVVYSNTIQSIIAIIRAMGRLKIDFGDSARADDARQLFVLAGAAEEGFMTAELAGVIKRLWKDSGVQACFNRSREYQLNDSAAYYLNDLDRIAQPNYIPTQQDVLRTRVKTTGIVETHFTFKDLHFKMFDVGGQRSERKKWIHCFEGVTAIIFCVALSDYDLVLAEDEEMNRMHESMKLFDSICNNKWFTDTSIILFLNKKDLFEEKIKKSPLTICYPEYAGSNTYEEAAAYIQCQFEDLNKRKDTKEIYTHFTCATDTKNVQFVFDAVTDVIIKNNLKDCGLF

SMILES: O=C(O)/C=C\CO
- Potency [1]: > 46 µM (inactive)
- Potency [2]: > 46 µM (inactive)
- outcome [3]: inactive
- Potency [4]: inactive
- activity change, negative = inhibition [5]: 3.52% (inactive)
- max response [5, 21]: -10.2%
- max response [5, 22]: -9.77%
- Potency [6]: inactive
- Potency [7]: inactive
- Potency [8]: inactive
- Potency [9]: inactive

SMILES: O=C1C2CCN(CC2)C1(CO)CO
- activity change, negative = inhibition [10]: 3.23% [at 7.69 µM] (inactive)
- Potency [11]: inactive
- activity change, negative = inhibition ([12]; at 7.69 µM (top of the series)): -7.28% (inactive)
- activity, negative = inhibition [13]: 4.51% [at 7.69 µM] (inactive)
- Potency [1]: > 46 µM (inactive)
- Potency [2]: > 46 µM (inactive) and > 9.22 µM (inactive)
- outcome [3]: inactive
- Potency [4]: inactive
- Potency [7]: inactive
- Potency [8]: inactive
- Potency [9]: inactive

SMILES: CCCN[C@@H]1CCc2c(OC)cccc2[C@@H]1C
- Potency [1]: > 46 µM (inactive)
- Potency [2]: > 46 µM (inactive)
- Potency [4]: inactive
- activity change, negative = inhibition [5]: -0.687% (inactive)
- max response [5, 21]: -20.9%
- max response [5, 22]: -24%
- Potency [6]: inactive
- Potency [7]: inactive
- Potency [8]: inactive
- Potency [9]: inactive

SMILES: COC1=CC(=O)OC(/C=C/c2ccccc2)C1 (stereo not given)
- outcome [10]: inactive
- activity change, negative = inhibition ([12]; at 17.2 µM (top of the series)): -0.501% (inactive)
- outcome [13]: inactive
- Potency [1]: > 20.6 µM (inactive)
- Potency [8]: inactive
- Potency [9]: inactive

SMILES: COc1ccc(CCN)cc1O
- outcome [10]: inactive
- activity change, negative = inhibition ([12]; at 38 µM (top of the series)): -3.06% (inactive)
- Potency [1]: > 46 µM (inactive)
- Potency [2]: > 46 µM (inactive)
- Potency [4]: inactive
- outcome [14]: inactive
- outcome [15]: inactive
- outcome [16]: inactive
- outcome [17]: inactive
- outcome [18]: inactive
- outcome [19]: inactive
- outcome [20]: inactive
- Potency [8]: inactive
- Potency [9]: inactive

SMILES: C=C(C)CN1CC[C@@]23c4c5ccc(O)c4O[C@H]2c2[nH]c4ccccc4c2C[C@]3(O)[C@@H]1C5
- Potency [11]: inactive
- Potency [1]: > 46 µM (inactive)
- Potency [2]: > 46 µM (inactive)
- outcome [3]: inactive
- Potency [4]: inactive
- Potency [7]: inactive
- Potency [8]: inactive
- Potency [9]: inactive

SMILES: C=CCN1C[C@H](C)N([C@@H](c2ccccc2)c2ccc(C(=O)N(CC)CC)cc2)C[C@H]1C
- Potency [1]: > 46 µM (inactive)
- Potency [2]: > 46 µM (inactive)
- outcome [3]: inactive
- Potency [4]: inactive
- activity change, negative = inhibition [5]: 7.78% (inactive)
- max response [5, 21]: 14.7%
- max response [5, 22]: 20%
- Potency [6]: inactive
- Potency [7]: inactive
- Potency [8]: inactive
- Potency [9]: inactive

SMILES: O=C(O)[C@@H]1C[C@H]2C[C@@H](CP(=O)(O)O)CC[C@H]2CN1
- Potency [1]: > 46 µM (inactive)
- Potency [2]: > 46 µM (inactive)
- activity change, negative = inhibition [5]: -1.59% (inactive)
- max response [5, 21]: -9.16%
- max response [5, 22]: -11.2%
- Potency [6]: inactive
- Potency [7]: inactive
- Potency [8]: inactive
- Potency [9]: inactive

SMILES: O=C(O)Cc1cccnc1C(=O)O
- Potency [1]: > 46 µM (inactive)
- Potency [2]: > 46 µM (inactive)
- outcome [3]: inactive
- activity change, negative = inhibition [5]: 3.53% (inactive)
- max response [5, 21]: -8.51%
- max response [5, 22]: -2.88%
- Potency [6]: inactive
- Potency [7]: inactive
- Potency [8]: inactive
- Potency [9]: inactive
